Sampled rows, rich in hits. Any-hit rate of the full collection: about 19%.
DT40 TDP1 CPT – DT40-hTDP1 cell growth loss with CPT. chicken DT40 Tdp1-/-;hTDP1 cells + 20 nM CPT, ATP luminescence, 48 h. 12% of 420,000 active. Potency, µM (doses to about 46.2 µM), actives largely listed as inhibitors; further: nearly all actives have a fitted effect of over 55% in size
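Cell growth measured by CellTiter-Glo luminescence after a minimum 48 h, 37 C compound exposure with 20 nM CPT in Tdp1-knockout DT40 cells stably expressing hTDP1, seeded 400/well; qHTS titration format.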
IL1B secr inh – inflammasome signaling inhibition, IL-1 beta readout; THP-1 LPS/ATP IL-1B secretion, AlphaLISA, 16 h; stronger effect = lower value; activity change, % at 57.5 µM; 4.7% of 360,000 active; AID 743279; in the data active means activity change below about -50%; inconclusive means mostly about -30% to -49%
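THP-1 cells pretreated 1 hr with compounds (up to 57.5 uM final), then stimulated with LPS (250 ng/mL final) plus ATP (1.25 mM final); secreted IL-1B measured by AlphaLISA after 16 hr, decreased signal indicating inhibition.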
uPA generation – blocks generation of uPA at the cell surface | cell surface uPA generation assay, qHTS | Potency, µM (series often up to 38.3 µM), most hits filed as inhibitors | 0.31% of 330,000 active | AID 540303; active means well fitted inhibition curve with a large enough effect; inconclusive means small, poorly fitted or top-dose-only effect; inactive means no such curve, though single readings can be large or run the other way; tested in mouse RAW 264.7 cells; further: nearly all actives have a fitted effect of over 55% in size
HT1080 IDH1KD tx – HT-1080 IDH1 knockdown cell toxicity (counter line) | HT-1080 IDH1 knockdown viability, ATP luminescence, 48 h | Potency, µM (doses to about 46.1 µM), hits mostly cytotoxic | 2% of 360,000 active
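Knockdown cells (IDH1KD HT-1080) received compounds 2 h after plating at 750 cells/well and were kept 48 h at 37 °C in 5% FBS RPMI. A CellTiter-Glo luminescence read gave % activity for curve fitting.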
TDP1 cell noCPT – qHTS for Inhibitors of human tyrosyl-DNA phosphodiesterase 1 (TDP1): qHTS in cells in absence of CPT | DT40 Tdp1-/- hTDP1 cells, no CPT, ATP luminescence, 48 h | Potency, µM (doses to about 46.2 µM), hits mostly inhibitors | 15% of 420,000 active; further: nearly all actives have a fitted effect of over 55% in size
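DT40 Tdp1-/-;hTDP1 cells, no CPT (DMSO vehicle only), 400 cells/well; compounds pin-transferred; ≥48 hr, 37 °C; CellTiter-Glo 30 min RT dark, luminescence read.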
HT1080NT lethal – kills 2HG-producing HT-1080-NT fibrosarcoma cells | HT-1080-NT fibrosarcoma viability, CellTiter-Glo ATP luminescence, 48 h | Potency, µM (doses to about 46.1 µM), hits mostly cytotoxic | 1.6% of 360,000 active | AID 686970;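 further: NT is the 2HG producing partner of a matched IDH1 knockdown line; nearly all actives have a fitted effect of over 55% in size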
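750 cells/well, RPMI + 5% FBS; 2 h settle, compound pin-transfer, 48 h at 37 degrees C. CellTiter-Glo 10 min RT, luminescence. Normalized to DMSO and media-only wells.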
Numbers stand for hits; i = inactive; ? = inconclusive; nt = not tested or not shown; ! = not active in a repeat. Unless noted, the call rests on the fitted dose curve; in most records, active means well fitted curve in the direction sought with a large enough effect; inconclusive means small, poorly fitted or top-dose-only effect, or another doubt; inactive means no such curve, though single readings can be large; an effect the other way counts as inactive or inconclusive.

SMILES	DT40 TDP1 CPT	IL1B secr inh	uPA generation	HT1080 IDH1KD tx	TDP1 cell noCPT	HT1080NT lethal
O=[N+]([O-])c1cnc(Sc2ccncn2)c([N+](=O)[O-])c1	1.16µM	?	nt	i	1.16µM	i
COc1ccc2cc3cc(C(=O)NCc4ccc(C)cc4)oc3nc2c1	i	nt	nt	nt	i	nt
CCN(CC)CCN(C(=O)Cn1nnc(-c2ccc(C)o2)n1)C(C(=O)NC1CCCC1)c1ccc(F)cc1 (stereo not drawn)	i	?	i	i	?	i
Cc1ccc(OCCCCN2CCCCC2)c(C)c1	i	i	i	i	i	i
O=C(c1cc(-c2ccc(Cl)cc2)n(-c2ccc(Cl)cc2)n1)N1CCOCC1	16µM	i	i	i	?	i
C[C@H]1CN([C@@H](C)CO)C(=O)c2cc(Br)cnc2O[C@H]1CN(C)C(=O)c1ccc2c(c1)OCO2	i	i	nt	i	i	i
O=C(COc1ccccc1)Nc1ccc2nc(SCC(=O)N3CCCC3)sc2c1	?	nt	nt	nt	23.1µM	nt
Cc1ccc(C)c(N2CCN(C(=O)c3cc4c(=O)n(Cc5ccccc5)ccc4nc3C)CC2)c1	16.4µM	nt	nt	nt	23.1µM	nt
O=S(=O)(NCCOC12CC3CC(CC(C3)C1)C2)c1cccc2nsnc12	18µM	i	i	i	15µM	i
CCc1ccccc1NC(=O)CN(C)C(=O)Cn1ncc(Cl)c(Cl)c1=O	5.8µM	-108	i	?	6.5µM	?
Cc1ccc(-c2nc3c4ccccc4ccn3c2CN2CCCCC2)cc1	23µM	i	i	i	23µM	i
CCOC(=O)CN1C(=O)C(O)(c2c(C)[nH]c3ccccc23)c2ccccc21 (stereo not drawn)	i	i	i	i	i	i
Cc1ccc(-c2nn(-c3ccccc3)cc2/C=C/C(=O)OCC(=O)NC2CC2)o1	21µM	i	i	i	?	i
CCN1C(=O)/C(=C/C=C2/Sc3ccccc3N2CCO)SC1=S	?	i	i	i	?	i
O=C(Cn1c2[n+](c3ccc(C(F)(F)F)cc31)CCCCC2)Nc1ccc(Br)cc1	i	i	i	i	i	i
COc1cccc(N2CCN(C(=O)c3cc4c(=O)n(Cc5ccccc5)ccc4nc3C)CC2)c1	16µM!	i	i	?	?	?
COCCNC(=O)C1(C)CCN(C(=O)c2ccc(SC(F)(F)F)cc2)C1 (stereo not drawn)	i	i	nt	i	i	i
CC1(C)N=C(N)N=C(N)N1c1ccc(Cl)cc1	?	nt	nt	nt	0.335µM	nt
O=C(C1=C[C@H](c2ccc3c(c2)OCO3)C[C@H](OCCCCO)O1)N1CCN(Cc2ccc3c(c2)OCO3)CC1	?	?	i	i	18.4µM	i
Cc1ccc(C)c(NC(=O)c2nnn(Cc3ccc(F)cc3Cl)c2N)c1	15µM	nt	nt	nt	6.5µM	nt
CCOc1cc2c(cc1/C=C/c1noc(C)c1[N+](=O)[O-])OC(C)C2 (stereo not drawn)	i	i	i	i	i	i
C=C(C)c1nc(Oc2ccccc2)nc(Oc2ccccc2)n1	7.3µM	-100	i	?	6.5µM	?
COc1ccccc1CN1CCCC2(CCN(C(=O)c3cccc(F)c3)CC2)C1	i	nt	nt	nt	i	nt
CC(C)CN1C(=O)c2ccc(C(=O)Nc3c[nH]c(=O)[nH]c3=O)cc2C1=O	i	i	i	i	i	i
COCCn1c(=O)c(-c2ccc(OC)cc2)nc2cnc(Oc3ccc(OC)cc3)nc21	i	nt	nt	nt	i	nt
SMILES	DT40 TDP1 CPT	IL1B secr inh	uPA generation	HT1080 IDH1KD tx	TDP1 cell noCPT	HT1080NT lethal
COc1ccc(Nc2cc(C)c3cc(NC(=O)Cc4c(F)cccc4Cl)ccc3n2)cc1	16.4µM	nt	nt	nt	13µM	nt
Cc1ccc(Oc2c(C(F)(F)F)oc3c(CN4CCCCC4C)c(O)ccc3c2=O)cc1 (stereo not drawn)	?	nt	nt	nt	25.9µM	nt
CC(=O)c1ccc(NC(=O)CSc2nnc3ccc(-c4ccc(F)cc4)nn23)cc1	i	nt	nt	nt	i	nt
COc1ccccc1-n1cc(-c2ccccc2)c2c(=S)nc[nH]c21	i	i	i	?	?	i
CCN1/C(=C/C=C/C=C/C=C/c2sc3ccccc3[n+]2CC)Sc2ccccc21	0.52µM	?	?	i	0.23µM	i
O=C(CSC1=Nc2ccccc2C2=NC(c3ccccc3)C(=O)N12)NC1CCCCC1 (stereo not drawn)	i	i	i	i	i	i
Cc1cc(S(=O)(=O)Nc2cc3c(cc2C)n(C)c(=O)c(=O)n3C)ccc1F	i	nt	nt	nt	i	nt
O=C(O)CSc1nc2c(c(C(F)(F)F)n1)CCc1ccccc1-2	i	i	i	i	i	i
CC(=O)c1cccc(NC(=O)c2ccc3c(=O)n4c(nc3c2)CCCCC4)c1	?	i	i	i	?	i
O=C(C1CCN(CCc2ccccc2)CC1)N1CCOCC1	i	i	i	i	i	i
O=[N+]([O-])c1ccc(Sc2ccc(F)cc2)nc1	i	?	i	i	i	i
COc1ccc(CN2C(=O)CSCC2(C)C(=O)NCc2ccccc2)cc1OC (stereo not drawn)	i	i	nt	i	?	i
CCCCN(CC)CCNc1ncnc2onc(-c3ccc(Cl)cc3)c12	i	nt	nt	nt	i	nt
Cc1ccc(-c2c(CN3CCN(c4cc(Cl)ccc4C)CC3)csc2C)cc1	16µM	nt	nt	nt	?	nt
CN1CCN(S(=O)(=O)c2cccc(C(=O)N(Cc3nnc(-c4ccc(Cl)cc4)o3)C3CC3)c2)CC1	20.6µM	?	i	i	?	i
CCOC(=O)COc1ccc(Br)cc1/C=C1\SC(N)=NC1=O	i	i	i	i	?	i
Cc1nc(SCc2cccnc2)[nH]c(=O)c1C	i	i	i	i	i	i
CNc1nc(NC#N)nc(SC)n1	20.6µM	i	i	i	?	i
COc1ccc(CNC(=O)COC(=O)[C@H](Cc2c[nH]c3ccccc23)NC(=O)c2cccs2)cc1	?	-93	i	i	?	i
O=C(C1=C[C@H](C2CCCCC2)C[C@H](OCCCCO)O1)N1CCN(Cc2ccc3c(c2)OCO3)CC1	11.6µM	?	i	i	18.4µM	i
Cc1nn(-c2ccccc2)c(Cl)c1/C=N/NC(=O)CNC(=O)c1ccccc1Cl	21µM	i	i	i	?	i
Cc1ccc(C)c(Cn2c3ccccc3c3cnn(CC(=O)NC(C)c4ccccc4)c(=O)c32)c1 (stereo not drawn)	2.91µM	nt	nt	nt	2.31µM	nt
CCCCOc1ccc(C(=O)NCC(=O)OCCCOC(=O)CNC(=O)c2ccc(OCCCC)cc2)cc1	?	i	nt	i	i	i

Source: PubChem (National Center for Advancing Translational Sciences (NCATS))
